Source: PubChem
Sampled rows, rich in hits. Any-hit rate of the full collection: about 6.7%.
Pf Dd2 growth = P. falciparum Dd2 growth inhibitors, primary screen, SYBR Green fluorescence, single dose replicates. 72 h; hits give low values. activity change, % at 10 µM. actives 2.3% (n = 94,000); in the data active = activity change below about -80%; inconclusive = no clear call, values can overlap the other calls
C diff growth = C. difficile growth inhibitors, primary screen, HTS. AID 1259249, 2017. growth activity, negative = inhibition, % at 16 µg/mL (by protocol). actives 0.25% (n = 86,000). Clostridium difficile clinical isolate growth, OD600, 24 h; hits give low values;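 active = mean growth activity at or below -80% and every replicate also at or below -80%; inconclusive = mean at or below -80% but some replicate above -80%; inactive = mean growth activity above -80%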
T cruzi growth-1 = T. cruzi intracellular proliferation inhibitors, primary screen, cell-based, beta-gal Tulahuen parasites, NIH3T3 host, luminescence; T. cruzi beta-gal in NIH3T3, GalScreen luminescence, 90 h; inhibition, % at 8.34 µM; actives 5.9% (n = 77,000); AID 624255, 2012;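 active = mean inhibition above about 93%, with at least 55% of replicates each passing it, limit read from the data, passing the limit was not always enough; inconclusive = only one of those two conditions holds; inactive = neither condition holds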
T cruzi growth-2 = T. cruzi intracellular proliferation inhibitors, confirmation, cell-based, NIH3T3 host, beta-gal parasite, luminescence, cherry-pick. shares compounds with T cruzi growth-1. actives 72% (n = 5,600). T. cruzi beta-gal in NIH3T3, GalScreen luminescence, 90 h. inhibition, % at 8.35 µM;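 active = mean replicate inhibition above about 95% and at least 55% of replicates individually reaching it, limit read from the data; inconclusive = only one of the two criteria is met; inactive = neither criterion is met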
T cruzi growth-3 = inhibitors of intracellular T. cruzi replication, confirmation, NIH3T3 host cells, beta-gal parasites, cherry-pick, set 2 | shares compounds with T cruzi growth-1 | T. cruzi beta-gal in NIH3T3, GalScreen luminescence, 90 h | inhibition, % at 2.09 µM | actives 21% (n = 5,600) | AID 651740, 2012;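 active = mean inhibition above about 95%, with at least 55% of replicates also reaching it, limit read from the data; inconclusive = meets just one of the two conditions; inactive = meets neither condition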
3T3 cytotox = cytotoxicity in mouse NIH/3T3 fibroblasts, confirmation, cytotoxicity control for T. cruzi proliferation inhibitor project, cell-based, cherry-pick, single point; cytotoxicity (signal decrease), % at 8.35 µM; AID 651742, 2012; NIH/3T3 viability, CellTiter-Glo ATP luminescence, 90 h; shares compounds with T cruzi growth-1; actives 14% (n = 5,600);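 active = mean signal decrease across replicates above about 35% based on untreated-well scatter, with enough replicates individually passing, limit read from the data; inconclusive = no rule stated though some were filed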
3T3 cytotox 2 = NIH/3T3 fibroblast cytotoxicity, confirmation, cytotoxicity control, cell-based, cherry-pick, single point, set 2; shares compounds with T cruzi growth-1; NIH/3T3 viability, CellTiter-Glo ATP luminescence, 90 h; AID 651744, 2012; actives 56% (n = 5,600); inhibition, % at 24.9 µM;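 active = mean loss of cell viability signal at or above a set limit, and enough replicates individually reaching it; inconclusive = meets only the mean limit or only the replicate share; inactive = meets neither condition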
Hits are given with their value; ! = not active in a repeat.

How did CN(C)C(=O)c1ccc(-c2ccc(C3[C@H]4CNC[C@@H]3N4C(=O)Nc3cccc(Cl)c3)cc2)cc1 (some centres undefined) do in these assays?
Pf Dd2 growth: inactive; C diff growth: inactive

What do the screens show for `CNC(=O)C[C@H]1CC[C@H]2[C@@H](COC[C@H](O)CN2Cc2ccccc2F)O1`?
Pf Dd2 growth: inactive; C diff growth: inactive

What do the screens show for `COc1ccccc1NC(=O)N[C@H]1C=C[C@@H](CC(=O)NCc2ccc(Cl)c(Cl)c2)O[C@@H]1CO`?
Pf Dd2 growth: inactive; T cruzi growth-1: inactive

What do the screens show for `C[C@H](CO)N1C[C@H](C)[C@@H](CN(C)S(=O)(=O)c2ccc(F)cc2)Oc2ccc(N(C)C)cc2CC1=O`?
Pf Dd2 growth: inactive; C diff growth: inactive

Results for C[C@@H]1CN([C@H](C)CO)S(=O)(=O)c2ccc(C#Cc3ccccn3)cc2O[C@@H]1CN(C)Cc1cccc(F)c1 ?
Pf Dd2 growth: inactive; C diff growth: inactive; T cruzi growth-1: 121.6; T cruzi growth-2: 105.4; T cruzi growth-3: inactive; 3T3 cytotox: inactive; 3T3 cytotox 2: 69.6

What do the screens show for `O=C(C[C@@H]1CC[C@@H]2[C@H](COC[C@@H](O)CN2C(=O)Nc2ccc(C(F)(F)F)cc2)O1)NC1Cc2ccccc2C1`?
Pf Dd2 growth: inactive; C diff growth: -100!; T cruzi growth-1: 112; T cruzi growth-2: 96; T cruzi growth-3: inactive; 3T3 cytotox: inactive; 3T3 cytotox 2: 105

Results for O=C(Cc1ccccc1)N1CC(=O)N2[C@H](CO)[C@@H](c3ccc(-c4cccc(F)c4)cc3)[C@@H]2C1 ?
Pf Dd2 growth: inactive; C diff growth: inactive

What do the screens show for `O=C(C1CC1)N1CCCCN2[C@H](CO)[C@H](c3ccc(C#CC4CC4)cc3)[C@@H]2C1`?
Pf Dd2 growth: inactive; C diff growth: inactive; T cruzi growth-1: inactive

How did C[C@H]1CN([C@@H](C)CO)S(=O)(=O)c2ccc(-c3ccccc3F)cc2O[C@H]1CN(C)Cc1cccnc1 do in these assays?
Pf Dd2 growth: inactive; C diff growth: inactive; T cruzi growth-1: 95; T cruzi growth-2: 99; T cruzi growth-3: inactive; 3T3 cytotox: 67; 3T3 cytotox 2: 49

What do the screens show for `C[C@@H]1CN([C@H](C)CO)C(=O)c2cc(NS(=O)(=O)c3cccs3)ccc2O[C@@H](C)CCCCO[C@H]1CN(C)Cc1ccc(C(=O)O)cc1`?
Pf Dd2 growth: inactive; C diff growth: inactive

Results for COc1ccccc1S(=O)(=O)N1CC[C@@H]2[C@@H](CO)N(C)c3ccc(-c4ccc(F)cc4)cc3[C@@H]21 ?
Pf Dd2 growth: inactive; C diff growth: inactive; T cruzi growth-1: inactive

What do the screens show for `O=S(=O)(c1ccccc1)N1CCCCN2[C@H](CO)[C@H](c3ccc(C#Cc4cccnc4)cc3)[C@H]2C1`?
Pf Dd2 growth: inactive; C diff growth: inactive; T cruzi growth-1: 109; T cruzi growth-2: 114; T cruzi growth-3: inactive; 3T3 cytotox: inactive; 3T3 cytotox 2: 63

How did O=C(C[C@@H]1C[C@@H]2c3cc(NC(=O)Nc4ccc(C(F)(F)F)cc4)ccc3O[C@@H]2[C@H](CO)O1)NCc1cc(F)ccc1F do in these assays?
Pf Dd2 growth: inactive; C diff growth: inactive; T cruzi growth-1: inactive

Results for O=C(C[C@H]1CC[C@H](NC(=O)c2ccncc2)[C@H](CO)O1)NCC1CC1 ?
C diff growth: inactive

Results for C[C@H]1CN([C@@H](C)CO)C(=O)c2cc(NS(=O)(=O)c3ccc(Cl)cc3)ccc2O[C@@H]1CN(C)Cc1ccc(C(F)(F)F)cc1 ?
Pf Dd2 growth: inactive; C diff growth: inactive; T cruzi growth-1: inconclusive; T cruzi growth-2: 111.2; T cruzi growth-3: inactive; 3T3 cytotox: inactive; 3T3 cytotox 2: 102.8

Results for Cc1ccc(S(=O)(=O)Nc2ccc3c(c2)C(=O)N([C@H](C)CO)C[C@H](C)[C@H](CN(C)S(=O)(=O)c2ccc(Cl)cc2)OCCCC[C@H](C)O3)cc1 ?
Pf Dd2 growth: inactive; C diff growth: inactive; T cruzi growth-1: 112.3; T cruzi growth-2: 99.5; T cruzi growth-3: 107.5; 3T3 cytotox: inactive; 3T3 cytotox 2: inactive

Results for C[C@@H]1CN([C@@H](C)CO)C(=O)c2cc(NC(=O)NC3CCCCC3)ccc2O[C@@H]1CN(C)Cc1ccc(Cl)c(Cl)c1 ?
Pf Dd2 growth: inactive; C diff growth: inactive; T cruzi growth-1: inconclusive; T cruzi growth-2: 97; T cruzi growth-3: inactive; 3T3 cytotox: inactive; 3T3 cytotox 2: inactive

How did COc1ccc(-c2ccc([C@H]3[C@H](C#N)N(C(=O)c4cccnc4)[C@H]3CO)cc2)cc1 do in these assays?
Pf Dd2 growth: -91; C diff growth: inactive; T cruzi growth-1: 107; T cruzi growth-2: 108; T cruzi growth-3: inactive; 3T3 cytotox: inactive; 3T3 cytotox 2: 31

What do the screens show for `C[C@@H]1CN([C@H](C)CO)C(=O)c2cc(NS(=O)(=O)c3ccc(Cl)cc3)ccc2O[C@@H](C)CCCCO[C@@H]1CN(C)S(=O)(=O)c1cccs1`?
Pf Dd2 growth: inactive; C diff growth: inactive; T cruzi growth-1: 101; T cruzi growth-2: 116; T cruzi growth-3: inactive; 3T3 cytotox: inactive; 3T3 cytotox 2: inactive

What do the screens show for `COc1ccc(-c2ccc([C@H]3[C@@H](CO)N4CCCCN(C(=O)c5ccc(F)cc5)C[C@H]34)cc2)cc1`?
Pf Dd2 growth: inactive; C diff growth: inactive; T cruzi growth-1: inactive

Results for O=S(=O)(c1ccc(F)cc1)N1CCCCN2[C@H](CO)[C@@H](c3ccc(-c4ccccc4)cc3)[C@@H]2C1 ?
Pf Dd2 growth: inactive; C diff growth: inactive; T cruzi growth-1: inactive

How did COCCNC(=O)C[C@H]1CC[C@@H]2[C@H](COC[C@@H](O)CN2S(=O)(=O)c2ccccc2C)O1 do in these assays?
Pf Dd2 growth: inactive; T cruzi growth-1: inactive

Results for COc1ccccc1C#Cc1ccc2c(c1)[C@@H]1[C@@H](CCN1C(=O)c1ccccc1)[C@@H](CO)N2 ?
Pf Dd2 growth: inactive; C diff growth: inactive; T cruzi growth-1: 104; T cruzi growth-2: 106; T cruzi growth-3: inactive; 3T3 cytotox: inactive; 3T3 cytotox 2: inactive

What do the screens show for `O=C(c1ccccc1)N1CC[C@@H]2[C@H]1c1cc(C#Cc3ccccc3F)ccc1N[C@@H]2CO`?
Pf Dd2 growth: inactive; C diff growth: inactive; T cruzi growth-1: 104; T cruzi growth-2: 112; T cruzi growth-3: inactive; 3T3 cytotox: inactive; 3T3 cytotox 2: inactive
